# Shiga toxin inh – inhibitors of Shiga toxin in Vero cells. inhibition, % at 38.7 µM. AID 2315. Vero cells, Shiga toxin protein synthesis inhibition reporter. 290,000 tested, 9.2% active; in the data active means inhibition mostly above about 28%, no sharp cut-off; inactive means mostly below about 43%; further: 0% is about no effect
# CHX counter – counter-screen hit for Shiga toxin inhibitors, cycloheximide. AID 2314. cell reporter, cycloheximide protein synthesis inhibition counterscreen. max response, %. 300,000 tested, 12% active; in the data active means max response mostly above about 13%, no sharp cut-off; inactive means mostly below about 14%; further: read at 38.3 µM for the half of the compounds with a filed dose; 0% is about no effect
# FMDV antiviral – antivirals against foot and mouth disease virus; FMDV antiviral cell-based qHTS; 410,000 tested, 1.2% active; Potency, µM (titrated, usually from 57.9 µM), for inactives: at the highest dose activity change, negative = inhibition, hits mostly inhibitors; AID 1159524; calls by dose curve; tested in HEK293T cells; further: read-out not given here; potency means the concentration at half of the fitted maximal effect; on the % scale 0 is the no-effect control and ±100 the full control effect; nearly all actives have a fitted effect of over 45% in size
# Sm TGR inh – blocks Schistosoma mansoni thioredoxin glutathione reductase; Q962Y6; purified TGR, DTNB reduction, TNB absorbance 405 nm; Potency, µM (highest dose often 114 µM), inactives show top-dose activity change, negative = inhibition, hits mostly inhibitors; 360,000 tested, 3% active; AID 485364; active means well fitted inhibition curve with a large enough effect; inconclusive means small, poorly fitted or top-dose-only effect; inactive means no such curve, though single readings can be large or run the other way; further: potency means the concentration at half of the fitted maximal effect; on the % scale 0 is the no-effect control and ±100 the full control effect; nearly all actives have a fitted effect of over 60% in size
#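 Kinetic colorimetric format: TGR-catalysed, NADPH-driven DTNB reduction monitored via TNB absorbance. Enzyme dispensed at 20 nM; compound exposure 15 min at room temperature before reaction start.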
# An asterisk follows results filed as active; ? = inconclusive; nt = not tested or not shown; + = active, no number; ! = not active in a repeat; [ ] = dose if it differs, or a comment. Only some compounds are listed: those with a hit (about 12% of all), similar ones and a draw of the others.
SMILES,Shiga toxin inh,CHX counter,FMDV antiviral,Sm TGR inh
COc1ccc(C(=O)NCCn2cc(SCc3cccc(F)c3)c3ccccc32)cc1OC,nt,nt,18µM*,-1%
C/C(=N\NC(=O)c1nn(C)cc1Br)c1ccncc1,92*,55*,15%,-6%
CCNc1ncc2nc(-c3cccs3)c(=O)n(CCC#N)c2n1,nt,nt,-20%,nt
COc1ccc(C(=O)NCCSc2ccccc2)cc1,21*,46*,-68%,-2%
CCC(=NCc1ccco1)c1c(O)n(-c2ccc(OC)cc2)c(=O)[nH]c1=O,-5,-2,-8%,-34%
CC1(C)CCc2cc(-c3ccnc(=S)[nH]3)ccc2O1,53*,42*,31%,2%
Cc1ccc(-n2ncc3c(N4CCCCCC4)ncnc32)cc1Cl,nt,nt,63µM*,10%
Cc1cccc(CS(=O)(=O)Cc2ccc(C(=O)NCCN3CCCCC3C)o2)c1 (stereo not given),-11,-3,-18%,35µM*
CCOc1ccccc1NC(=O)c1ccccc1-c1ccccc1,-17,3,-20%,13%
CCCC(=O)Nc1nc2ccc3nc(C)sc3c2s1,95*,40*,61%,-24%
COc1nn(-c2ccccc2)c(=O)c(Cl)c1Cl,13,1,14µM*,22µM*
Cn1c(C2CCC2)nc2cc(C(=O)N3CCOc4ccccc4C3)cc(NC(=O)C3CCCO3)c21 (stereo not given),nt,nt,-7%,nt
CN1C(=O)c2cccc(NCCCCCCN3C(=O)c4ccccc4C3=O)c2C1=O,15,-4,13µM*,-9%
O=C(NC(c1ccc(Cl)cc1)c1cc(Cl)c2cccnc2c1O)c1cccnc1 (stereo not given),-5,0,?,-11%
COc1ccc(O)c(C(=O)N2CCC3(CC2)c2ccccc2[C@@H](NC(=O)c2ccccn2)[C@@H]3OC)c1,nt,nt,21%,nt
Cc1cc(C)cc(NC(=O)CSc2nnc(-c3ccccc3)n2N)c1,-10,14*,7%,3%
COc1cc(OC)cc(N2C(=O)N(Cc3ccc(C(C)(C)C)cc3)c3ccccc3S2(=O)=O)c1,nt,nt,0%,13%
NCCCCCCNS(=O)(=O)c1ccc2c(Cl)cccc2c1,nt,nt,32%,nt
Cc1ccc(C2Nc3ccc4ccccc4c3C3=C2C(=O)CC(C)(C)C3)o1 (stereo not given),29,13*,19%,-19%
CN(C)CC(C)(C)CNC(=O)c1cnn(-c2nccc(-c3ccc4c(c3)OCO4)n2)c1-c1ccco1,nt,nt,-4%,nt
Cc1cc(Br)ccc1OCC(=O)NNC(=O)C(=O)Nc1ccccc1,50*,13,23%,13%
COc1ccccc1OCCSc1nnnn1C1CCCCC1,nt,nt,52%,nt
COc1cc(/C=C/C(=O)c2ccc(Cl)s2)cc(OC)c1O,5,9,13µM*,?
CC(C)CC(=O)Nc1cc(-c2ccccc2F)nn1-c1ccccc1,nt,nt,9%,1%
CCC(NC(=O)c1cc(COc2ccc(F)cc2Cl)on1)c1ccncc1 (stereo not given),-1,6.4*,-15%,-28%
SMILES,Shiga toxin inh,CHX counter,FMDV antiviral,Sm TGR inh
COc1cc(SC)ccc1C(=O)Nc1nccs1,+,28*,-47%,0%
Cc1cccc(OCC(=O)Nc2nc(-c3ccncc3)cs2)c1,nt,nt,?,-2%
O=C(Nc1ccc2cccnc2c1)c1ccc(Br)cc1,nt,24*,59%,10%
COc1ccc(-c2cccc(NC(=O)c3ccco3)c2)nn1,nt,nt,-6%,-33%
COc1ccc(N2CCN(c3oc(/C=C/c4cc(OC)c(OC)c(OC)c4)nc3C#N)CC2)cc1,nt,nt,-11%,-2%
CC(C)n1cnc(S(=O)(=O)N2CCCC(C(=O)NCc3ccccc3Cl)C2)c1 (stereo not given),nt,nt,4%,0%
O=C1/C(=C/c2ccccc2O)SC(=S)N1Cc1cccnc1,-12,9,32µM*,?
O=C(COC(=O)c1ccc(Br)cc1)NCCC1=CCCCC1,31,-3,5%,-6%
CNC(=O)C1CCC(Cn2c(=O)c3sccc3n(CC(=O)NCc3ccccc3)c2=O)CC1 (stereo not given),nt,nt,-7%,-3%
Cc1ccc(N(CC(C)C)S(=O)(=O)c2nnc(NC(=O)c3ccco3)s2)cc1,nt,nt,-19%,12%
CCc1nnc(NC(=O)CSc2ccc(-c3nc4ccc(C)cc4[nH]3)cn2)s1,51*,32*,11%,-15%
CC(=O)N(CCC(Cc1ccccc1)c1ccco1)Cc1ccco1 (stereo not given),12,1,?,22µM*
O=C(NC1CCCCC1)c1ccc(S(=O)(=O)NCc2ccco2)cc1,31,-2,26%,45µM*
Cc1ccc(/C=C/C(=O)NCc2cccs2)cc1,139*,66*,44%,3%
COC(=O)c1ccc(OC(=O)c2cccnc2)cc1,-1,-3,-7%,-22%
COc1ccc2c(c1)C1=NN(/C(C)=C/C(C)=O)C(c3ccc(F)cc3)C1CC2 (stereo not given),94*,31*,-9%,?
COc1ccc(Cl)cc1C(=O)Nc1ccc2c(c1)OCCO2,36*,30*,60%,1%
COCCOC(=O)C1=C(C)NC(=O)NC1c1ccc(-c2cc(Cl)ccc2Cl)o1 (stereo not given),-11,-2,-30%,18µM*
CC(=O)Nc1ccc(/C=C(\C#N)C(=O)NCc2ccccc2)cc1,-5,-5,-13%,-4%
Clc1ccc(-n2ncc3c(NCCN4CCOCC4)ncnc32)cc1,121*,43*,?,-21%
O=C(c1ccc([N+](=O)[O-])o1)N1CCc2ccccc21,38*,14*,0%,-7%
COc1cc(C(=O)NCCCCc2ccccc2)cc(OC)c1OC,-11,-1,-29%,-12%
Cc1ccccc1OCCC(=O)OCC(=O)Nc1ccc(N2CCOCC2)cc1,12,14*,-16%,-10%
O=C(Cn1cc(SCc2c(F)cccc2Cl)c2ccccc21)N1CCCC1,nt,nt,18%,-5%
O=C(O)c1cc(Br)ccc1NN=C1CCCCC1,18,21*,-5%,-12%
SMILES,Shiga toxin inh,CHX counter,FMDV antiviral,Sm TGR inh
CN(C)c1ccc(C(=O)Nc2nc3c(s2)CCCC3)cc1,21*,45*,-64%,-6%
CC(C)CCNS(=O)(=O)c1ccc(N2CCCCS2(=O)=O)cc1,nt,nt,22%,3%
O=C(NCCCl)c1ccc(OCc2ccccc2)cc1Cl,66*,34*,71%,19%
O=C(Oc1ccccc1)N1CCOCC1,-11,-3,-3%,6%
CCOC(=O)C(C)On1c(-c2cccc(Cl)c2)nc2ccc([N+](=O)[O-])cc21 (stereo not given),102*,46*,-2%,40%
Nn1c(Nc2ccccc2)nc2sc3c(c2c1=O)CCCC3,43,21*,8%,nt
CCOC(=O)c1cc(-c2ccccc2)n(CC(=O)Nc2cc(Cl)c(OC)cc2OC)c1C,nt,nt,-11%,4%
Cc1cccc(NC(=O)C2CCCN(S(=O)(=O)c3c(C)noc3/C=C/N(C)C)C2)c1C (stereo not given),nt,nt,0%,-3%
Cc1ccccc1NC(=O)c1cccc(NC(=O)c2ccco2)c1,8,7,-13%,7%
CC(=Nc1ccc(C)cc1)c1sc2ccccc2c1O,92*,35*,nt,5%
CCc1ccccc1NC(=O)C1(S(=O)(=O)c2ccc(Cl)cc2)CC1,nt,nt,-4%,-8%
